# High-throughput results: PubChem, National Center for Advancing Translational Sciences (NCATS)
# Lassa entry = qHTS for Inhibitors of binding or entry into cells for Lassa Virus. AID 720533, 2013. Lassa virus pseudotyped entry inhibition, cell-based qHTS. hit rate 4.1% among 18,000. Potency, µM (top dose mostly 49.2 µM), most hits filed as inhibitors
# MARV entry inh = qHTS for Inhibitors of binding or entry into cells for Marburg Virus; Potency, µM (doses to about 49.2 µM), actives largely listed as inhibitors; Marburg virus pseudotype entry/binding inhibition, cell-based; hit rate 6.5% among 18,000; AID 720532, 2013
# Hits are given with their value; n = inactive; u = inconclusive; x = not tested or not shown; ! = a repeat was not active; [ ] = another dose, or the depositor's remark. Shown are actives, neighbours in structure and some others; about 8.6% of the full set was active somewhere. Calls come from the whole dose curve; tested in HEK293 cells.
SMILES,Lassa entry,MARV entry inh
CNCCCN1c2ccccc2CCc2ccccc21,u,7.9µM
CCOC(=O)CN1C(=O)C2(CC(C)=C[C@@H](C)O2)c2c(Br)cccc21 (stereo partly specified),n[8.59 µM],n[8.59 µM]
C1CCC(NC(=NC2C3CC4CC(C3)CC2C4)N2CCOCC2)CC1 (stereo unspecified),u,14µM
CCOC(=O)[C@H](CCc1ccccc1)N[C@H]1CCc2ccccc2N(CC(=O)O)C1=O,n,14µM!
COC(=O)N1C2CC(=O)O[C@H]3c4cc5c(cc4[C@]1(C)[C@@]3(Br)c1ccccc12)OCO5,n[8.59 µM],n[8.59 µM]
CCCCCC1C(=O)O[C@H](C)[C@@H](NC(=O)c2cccc(NC=O)c2O)C(=O)OC(C)C1OC(=O)CC(C)C (stereo partly specified),u,0.1µM
CCN(CC)Cc1cc(Nc2ccnc3cc(Cl)ccc23)ccc1O,u,5µM
C[C@@H](c1ccccc1)N1C(=O)[C@@H]2[C@H]3[C@H](O)[C@H](O)CC(=NOC[C@@H](O)COCc4ccco4)[C@H]3CC[C@H]2C1=O,n[8.59 µM],n[8.59 µM]
c1ccc([C@H]2CNCc3ccccc32)cc1,n,n
OCCCNc1nccc(-c2c(-c3ccc(F)cc3)nn3cc(C(F)(F)F)ccc23)n1,n,u
CC(C)NC[C@@H](O)COc1ccc(CC(N)=O)cc1,n,n
C=CCN1CC[C@]23CCCC[C@H]2[C@H]1Cc1ccc(O)cc13,u,28µM
COc1cc([C@@H]2c3cc4c(cc3[C@@H](OC3OC5COC(C)OC5C(O)C3O)[C@H]3COC(=O)[C@H]23)OCO4)cc(OC)c1O (stereo partly specified),7.94µM,u
CCOC(=O)CCN1C(=O)[C@@H]2[C@H]3[C@H](O)[C@H](O)CC(=NOCc4ccccc4)[C@@H]3CC[C@H]2C1=O,n[8.59 µM],n[8.59 µM]
COC(=O)C1=C(C#N)NC(C)=C(C(=O)OC(C)C)C1c1cccc([N+](=O)[O-])c1 (stereo unspecified),n,u
O=C(OCc1cn([C@H]2C[C@H](c3ccccc3)N(CC3CCCCC3)C[C@H]2O)nn1)c1ccccc1,n,u
C/C(=C(\CCOC(=O)c1ccccc1)SS/C(CCOC(=O)c1ccccc1)=C(/C)N(C=O)Cc1cnc(C)nc1N)N(C=O)Cc1cnc(C)nc1N,n,n
C=C1CC[C@@]2(O)[C@H]3Cc4ccc(O)c5c4[C@@]2(CCN3CC2CC2)[C@H]1O5,n,n
CC(C)n1cnc2c(C(=O)N[C@H]3CN4CCC3CC4)cc(Cl)cc21,35µM!,7.1µM
COc1ccc2c(c1)CO[C@H]([C@H](O)COC(C)=O)[C@H]2C=Cc1ccccc1,n[8.59 µM],n[8.59 µM]
CCCCCCCCCCC[C@@H]1C[C@H]2C=CCO[P@@](=O)(O1)O2,x,n
C=CC[C@@H]1C=CC(ON=C(C)CCC(=O)OC[C@H]2O[C@H](C#Cc3ccccc3)C=C[C@H]2Oc2ccc(C)cc2)[C@H](CO)O1 (stereo partly specified),n[8.59 µM],n[8.59 µM]
CCC(Sc1ccccc1)C(=O)OC1CC2CCC(C1)N2C (stereo unspecified),n,8.9µM
NC(=O)c1ccc2c(-c3ccnc(NCCCO)n3)c(-c3ccc(F)cc3)nn2c1,n,u
COC(=O)[C@@]1(C=C2c3ccc(F)cc3[C@@H](OC)[C@@H]2C)[C@@H]2OCCC[C@@H]21,n[8.59 µM],n[8.59 µM]
SMILES,Lassa entry,MARV entry inh
COc1ccc2c(c1)OC/C(=C\c1ccc(OC)c(O)c1)C2=O,n,13µM
COc1cccc(-c2cc(=O)c3cc(NC(=O)c4ccc(N(C)C)cc4)ccc3[nH]2)c1,u,4µM
COC(=O)CC1OC1[C@H](C)[C@@H](OC)C(C)C (stereo partly specified),x,n[8.59 µM]
COCCNc1nc(-c2ccccc2C)nc2ccccc12,n,n
Oc1ccc2c3c1O[C@H]1c4[nH]c5ccccc5c4C[C@@]4(O)C(C2)N(CC2CC2)CCC314 (stereo partly specified),u,13µM
CC12C=C(C=Cc3ccc(Br)cc3)C(C)(C1)C(c1ccc(Br)cc1)CC2=O (stereo unspecified),x,n[8.59 µM]
COC(=O)c1cc2c(s1)-c1ccccc1OC2,n,n
CN(C)CCOC(c1ccc(Cl)cc1)c1ccccn1 (stereo unspecified),n,u
CCCCCCN1C[C@H](O)[C@@H](n2cc(-c3ccc(F)cc3)nn2)C[C@H]1c1ccccc1,n,u
C[C@@H]1CC[C@H]2C(=O)N(Cc3ccc(Cl)cc3)C[C@H](O)CN2[C@@H]1c1ccc(Br)cc1,n[8.59 µM],n[8.59 µM]
C=C(CCN1C=C(C(=O)OCC)C(c2ccccc2)NC1=O)c1ccc(Cl)cc1 (stereo unspecified),n[8.59 µM],n[8.59 µM]
Cc1cnc(-n2ncc(C(=O)NCCc3cccnc3)c2C)nc1-c1ccc(F)cc1,n,u
CCN1C(=O)[C@@H]2[C@H]3[C@H](O)[C@H](O)CC(=NO[C@@H](C)c4cn([C@H](CO)Cc5ccccc5)nn4)[C@@H]3CC[C@H]2C1=O,x,n[8.59 µM]
O=C(CCCN1CCN(c2ccccn2)CC1)c1ccc(F)cc1,n,n
CCCCCCCCCCCCCCCC[N+](C)(C)CC,16µM,10µM
CC(C)=CCCC1(C)C=Cc2c(O)c3c(c(CC=C(C)C)c2O1)OC12C(=CC4CC1C(C)(C)OC2(C/C=C(/C)C(=O)O)C4O)C3=O (stereo unspecified),4.47µM,3.55µM
O=C1/C(=C\c2ccccc2)C[C@@]2(O)[C@H]3Cc4ccc(O)c5c4[C@@]2(CCN3CC2CC2)[C@@H]1O5,3.5µM,11µM
CC[N+](CC)(CC)CCOc1ccc(/C=C\c2ccccc2)cc1,20µM,u
COC(=O)C1=C(C)N(Cc2ccccc2)C(=NCC(C)C)NC1c1ccc(Br)cc1 (stereo unspecified),n[8.59 µM],n[8.59 µM]
CN(C)CCc1c[nH]c2ccc(O)cc12,n,n
COc1cc([C@@H]2c3cc4c(cc3[C@@H](O[C@@H]3O[C@H]5CO[C@@H](C)O[C@@H]5[C@@H](O)[C@H]3O)[C@@H]3COC(=O)[C@@H]23)OCO4)cc(OC)c1O,2.82µM,u
CN(C)CCOC1=Cc2ccccc2Sc2ccc(Cl)cc21,u,12.6µM
COc1ccc(COCC[C@@H]2C[C@@H]3C=CCOP(=O)(O2)O3)cc1,n,n
OCc1ccc(Cl)cc1Cl,n,n
CC1CC2OC2/C=C\C=C/C(=O)Cc2c(Cl)c(O)cc(O)c2C(=O)O1 (stereo unspecified),7.9µM,2.5µM
SMILES,Lassa entry,MARV entry inh
CC(C)=CCCC(C)=CCON=C1C[C@@H](O)[C@@H](O)[C@@H]2[C@H]3C(=O)N(Cc4ccccc4)C(=O)[C@@H]3CC[C@@H]12,n[8.59 µM],n[8.59 µM]
C[C@@H]1[C@@H]2Cc3ccc(O)cc3[C@@]1(C)CCN2CC1CC1,n,n
NC1(C(=O)O)CC(C(=O)O)C1 (stereo unspecified),n,n
O=S1(=O)C=CCN1C1CCCC1,n,n
COc1cc(OC)c2ccc(=O)oc2c1C(CCN1CCOCC1)c1ccc(N(C)C)cc1 (stereo unspecified),n,n
C[C@H]1C=CCC(=O)N[C@@H](c2ccc3ccccc3c2)[C@@H](C)C=CCC(=O)N[C@@H]1c1ccc2ccccc2c1,n[8.59 µM],n[8.59 µM]
C[C@@H]1C=CCC(=O)N[C@@H](c2ccc3ccccc3c2)[C@H](C)C=CCC(=O)N[C@@H]1c1ccc2ccccc2c1,n[8.59 µM],u
COC(=O)C1=C(C)N(Cc2ccccc2)C(=NCc2ccc(OC)cc2)NC1c1ccccc1 (stereo unspecified),n[8.59 µM],n[8.59 µM]
CC(C)CCCC1(C)C=Cc2c(O)c3c(c(CCC(C)C)c2O1)OC12C(CC4CC1C(C)(C)OC2(CCC(C)C(=O)O)C4O)C3=O (stereo unspecified),n,n
